C diff HTS: C. difficile growth inhibitors, primary screen, HTS; growth activity, negative = inhibition, % at 16 µg/mL (by protocol); Clostridium difficile clinical isolate growth, OD600, 24 h; hits give low values; hit rate 0.25% among 86,000;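 active = mean growth activity at or below -80% and every replicate also at or below -80%; inconclusive = mean at or below -80% but some replicate above -80%; inactive = mean growth activity above -80%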;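 note: 0% = DMSO wells and -100% = levofloxacin 16 µg/mL wells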
T cruzi growth-1: T. cruzi intracellular proliferation inhibitors, primary screen, cell-based, beta-gal Tulahuen parasites, NIH3T3 host, luminescence | T. cruzi beta-gal in NIH3T3, GalScreen luminescence, 90 h | inhibition, % at 8.34 µM | hit rate 5.9% among 77,000;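 active = mean inhibition above about 93%, with at least 55% of replicates each passing it, limit read from the data, passing the limit was not always enough; inconclusive = only one of those two conditions holds; inactive = neither condition holds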
Pf Dd2 inh: P. falciparum Dd2 growth inhibitors, primary screen, SYBR Green fluorescence, single dose replicates. hit rate 2.3% among 94,000. AID 1159554, 2015. 72 h; hits give low values. activity change, % at 10 µM; in the data active = activity change below about -80%; inconclusive = no clear call, values can overlap the other calls
T cruzi growth-2: T. cruzi intracellular proliferation inhibitors, confirmation, cell-based, NIH3T3 host, beta-gal parasite, luminescence, cherry-pick | shares compounds with T cruzi growth-1 | T. cruzi beta-gal in NIH3T3, GalScreen luminescence, 90 h | inhibition, % at 8.35 µM | hit rate 72% among 5,600;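 active = mean replicate inhibition above about 95% and at least 55% of replicates individually reaching it, limit read from the data; inconclusive = only one of the two criteria is met; inactive = neither criterion is met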
T cruzi growth-3: inhibitors of intracellular T. cruzi replication, confirmation, NIH3T3 host cells, beta-gal parasites, cherry-pick, set 2 | shares compounds with T cruzi growth-1 | T. cruzi beta-gal in NIH3T3, GalScreen luminescence, 90 h | inhibition, % at 2.09 µM | hit rate 21% among 5,600;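 active = mean inhibition above about 95%, with at least 55% of replicates also reaching it, limit read from the data; inconclusive = meets just one of the two conditions; inactive = meets neither condition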;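 note: plate controls were neutral control median for no effect and positive control median for full effect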
NIH3T3 tox: cytotoxicity in mouse NIH/3T3 fibroblasts, confirmation, cytotoxicity control for T. cruzi proliferation inhibitor project, cell-based, cherry-pick, single point | NIH/3T3 viability, CellTiter-Glo ATP luminescence, 90 h | shares compounds with T cruzi growth-1 | hit rate 14% among 5,600 | cytotoxicity (signal decrease), % at 8.35 µM | AID 651742, 2012;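 active = mean signal decrease across replicates above about 35% based on untreated-well scatter, with enough replicates individually passing, limit read from the data; inconclusive = no rule stated though some were filed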;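 note: 0% = median of neutral control wells and 100% = median of positive control wells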
3T3 cytotox 2: NIH/3T3 fibroblast cytotoxicity, confirmation, cytotoxicity control, cell-based, cherry-pick, single point, set 2. shares compounds with T cruzi growth-1. inhibition, % at 24.9 µM. NIH/3T3 viability, CellTiter-Glo ATP luminescence, 90 h. AID 651744, 2012. hit rate 56% among 5,600;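 active = mean loss of cell viability signal at or above a set limit, and enough replicates individually reaching it; inconclusive = meets only the mean limit or only the replicate share; inactive = meets neither condition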;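 note: 0% = median of neutral control wells and 100% = median of positive control wells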
Active calls of the source: *. Compounds with a hit are over-represented: about 6.7% of the library has one in this group of screens.

For CCCC(=O)Nc1ccc2c(c1)C(=O)N(C)C[C@@H](OC)[C@H](C)CN(C(=O)Cc1ccccn1)[C@H](C)CO2 the results were C diff HTS -2, T cruzi growth-1 -19 and Pf Dd2 inh 5.
For C[C@@H]1CCCCO[C@@H](CN(C)S(=O)(=O)c2ccc(Cl)cc2)[C@@H](C)CN([C@@H](C)CO)C(=O)c2cc(NS(=O)(=O)c3ccccc3)ccc2O1 the results were C diff HTS 1 and Pf Dd2 inh -70.
For C[C@@H]1CCCCO[C@H](CN(C)S(=O)(=O)c2cccs2)[C@H](C)CN([C@@H](C)CO)C(=O)c2cc(NC(=O)NC3CCCCC3)ccc2O1 the results were C diff HTS 7, T cruzi growth-1 100*, Pf Dd2 inh -84*, T cruzi growth-2 105*, T cruzi growth-3 35, NIH3T3 tox -4 and 3T3 cytotox 2 5.
Screening O=C(Nc1ccc(F)cc1)N1CCCCN2[C@H](C1)[C@@H](c1ccc(-c3ccncc3)cc1)[C@@H]2CO returned C diff HTS -4, T cruzi growth-1 67 and Pf Dd2 inh -2.
`C[C@@H]1CN([C@@H](C)CO)S(=O)(=O)c2ccc(Br)cc2O[C@H]1CN(C)Cc1ccccc1` gave C diff HTS 25, T cruzi growth-1 99*, Pf Dd2 inh -15, T cruzi growth-2 92, T cruzi growth-3 85, NIH3T3 tox 32 and 3T3 cytotox 2 104*.
For C[C@@H]1CN([C@H](C)CO)C(=O)c2cc(C3=CCCC3)cnc2O[C@@H]1CN(C)Cc1ccccn1 the results were C diff HTS -1, T cruzi growth-1 -138 and Pf Dd2 inh 11.
C[C@H]1CN([C@@H](C)CO)S(=O)(=O)c2ccc(-c3ccccc3)cc2O[C@H]1CN(C)Cc1cccc(F)c1 was read as C diff HTS 15, T cruzi growth-1 119*, Pf Dd2 inh -43, T cruzi growth-2 94, T cruzi growth-3 102*, NIH3T3 tox 25 and 3T3 cytotox 2 107*.
C[C@H]1CN([C@@H](C)CO)C(=O)c2cc(NC(=O)C3CC3)ccc2O[C@H]1CN(C)C was read as C diff HTS 4, T cruzi growth-1 0 and Pf Dd2 inh -4.
For CC(C)C#Cc1ccc2c(c1)O[C@H](CN(C)C(=O)C1CCC1)[C@H](C)CN([C@@H](C)CO)S2(=O)=O the results were T cruzi growth-1 67 and Pf Dd2 inh -1.
For N#Cc1cccc(-c2ccc([C@H]3[C@@H](CO)N4CCCCN(C(=O)Nc5cccc(F)c5)C[C@H]34)cc2)c1 the results were C diff HTS 38, T cruzi growth-1 81 and Pf Dd2 inh -69.
`C[C@H](CO)N1C[C@H](C)[C@@H](CN(C)S(=O)(=O)c2ccccc2)Oc2ccc(NC(=O)Nc3cccc4ccccc34)cc2CC1=O` gave C diff HTS 5, T cruzi growth-1 20 and Pf Dd2 inh 7.
Screening Cc1cccc(-c2ccc([C@H]3[C@H](CO)N4CCCCN(S(=O)(=O)c5cccs5)C[C@@H]34)cc2)c1 returned C diff HTS -1, T cruzi growth-1 115*, Pf Dd2 inh -8, T cruzi growth-2 108*, T cruzi growth-3 78, NIH3T3 tox 29 and 3T3 cytotox 2 105*.
`CN(C)C(=O)c1ccc(-c2ccc3c(c2)[C@H]2[C@H](CCN2C(=O)c2ccccc2F)[C@@H](CO)N3)cc1` gave C diff HTS 1, T cruzi growth-1 53 and Pf Dd2 inh -49.
`CO[C@H]1CN(C)C(=O)c2ccc(NS(C)(=O)=O)cc2OC[C@H](C)N(Cc2cncnc2)C[C@@H]1C` gave C diff HTS -3 and Pf Dd2 inh 70.
Screening C[C@H]1CN([C@@H](C)CO)C(=O)c2cccc(NC(=O)c3nc4ccccc4s3)c2O[C@@H]1CN(C)Cc1ccccc1 returned C diff HTS 11, T cruzi growth-1 77 and Pf Dd2 inh -61.
C[C@H](CO)N1C[C@H](C)[C@@H](CN(C)C(=O)Nc2cccc(F)c2)Oc2cc(/C=C/c3ccccc3)ccc2S1(=O)=O was read as C diff HTS 8, T cruzi growth-1 121*, Pf Dd2 inh -58, T cruzi growth-2 99*, T cruzi growth-3 114*, NIH3T3 tox 13 and 3T3 cytotox 2 35*.
COc1ccc(S(=O)(=O)NC[C@@H]2CC[C@H]3[C@H](CN3Cc3cc(F)ccc3F)O2)cc1 was read as C diff HTS 14 and Pf Dd2 inh -14.
`CN(C)C(=O)c1ccc(-c2ccc([C@@H]3[C@H]4CN(C(=O)C5CCC5)CCCCN4[C@H]3CO)cc2)cc1` gave C diff HTS -10, T cruzi growth-1 101*, Pf Dd2 inh -9, T cruzi growth-2 95*, T cruzi growth-3 44, NIH3T3 tox 33 and 3T3 cytotox 2 38*.
Screening C[C@@H]1CCCCO[C@@H](CN(C)C(=O)c2ccccc2)[C@@H](C)CN([C@@H](C)CO)C(=O)c2cc(NC(=O)Nc3cccc4ccccc34)ccc2O1 returned C diff HTS -3, T cruzi growth-1 22 and Pf Dd2 inh -14.
C[C@@H]1CN([C@@H](C)CO)C(=O)c2ccccc2-c2ccccc2CO[C@@H]1CN(C)C(=O)Nc1cccc(Cl)c1Cl was read as C diff HTS -6 and Pf Dd2 inh -65.
COc1ccc2c3c(n(C)c2c1)[C@H](CO)N(C(=O)Nc1ccc(F)cc1)CC31CN(Cc2cccc(F)c2)C1 was read as C diff HTS 14 and Pf Dd2 inh -80.
`COc1cccc(-c2ccc([C@H]3[C@H](CO)N(C(=O)C4CC4)C34CN(C(C)=O)C4)cc2)c1` gave C diff HTS -8 and Pf Dd2 inh 0.
For CC(C)C#Cc1ccc2c(c1)O[C@H](CN(C)C)[C@@H](C)CN([C@H](C)CO)S2(=O)=O the results were C diff HTS 0 and Pf Dd2 inh -7.
O=C(Nc1cc(F)ccc1F)N1CCCCN2[C@H](C1)[C@@H](c1ccc(-c3cncnc3)cc1)[C@@H]2CO was read as C diff HTS 4, T cruzi growth-1 105*, Pf Dd2 inh 14, T cruzi growth-2 4, T cruzi growth-3 -14, NIH3T3 tox -16 and 3T3 cytotox 2 -2.
